Only a selection was taken, and hits are over-represented in it overall.
Artemis inh: Artemis (human) endonuclease inhibition; inhibition, % at 10 µM; AID 686954; recombinant Artemis, quenched FAM hairpin cleavage fluorescence; actives 0.78% (n = 30,000); Q96SD1;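 active = at 10 µM dose, at least 30% inhibition, measured as corrected fluorescence normalized to stimulator and neutral control wells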
* hit, by the source's call.

O=C(Nc1cccc2ccccc12)c1nn(C23CC4CC(CC(C4)C2)C3)cc1Br was read as Artemis inh -1.5.
`CCOC(=O)C1CCN(C(C)C(=O)c2c(C)[nH]c3cc(C)ccc23)CC1` (stereo unspecified) gave Artemis inh -8.3.
Screening CC1CCCC(C2(O)C(=O)Nc3ccccc32)C1=O (stereo unspecified) returned Artemis inh -4.5.
Cc1cc(NC(=O)COC(=O)c2c(C)nn(Cc3ccccc3Cl)c2C)no1 was read as Artemis inh 88.5*.
O=C(COC(=O)Cc1ccccc1)Nc1ncc(Cl)cc1Cl was read as Artemis inh -12.5.

Screens as filed in PubChem BioAssay.
